Measurements published in the supplement of paper PMC6555819.

How the values were obtained:
Test in all cases: PBM binding z-score (relative to random genomic background probes); higher = stronger binding; sequences stand for … in GC…GCGATTGACAGCGTAGAATGAAGG
[1] = system: RARb homodimer (NR concentration 270 nM)
Procedure, shortened: (§1)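 Binding z-scores were set against random background probes. The data came from custom Agilent 4×180K protein-binding microarrays carrying double-stranded probes with 34-nt variable regions, incubated 1 h with ligand-free nuclear receptor dimers. Partner-specific antibodies detected binding, and scanned fluorescence was regression-normalized.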

[2] = system: RARg:RXRa (NR concentration 270 nM, RXRa partner concentration 90 nM)
Procedure, shortened: as §1

[3] = system: RARg homodimer (NR concentration 270 nM)
Procedure, shortened: as §1

[4] = system: RXRa DBDmut IVT, anti-RXR (DBD mutation: RXRa K156A/R161A, NR concentration 90 nM)
Procedure, shortened: as §1

[5] = system: RXRa homodimer (NR concentration 180 nM)
Procedure, shortened: as §1

[6] = system: THRa:RXRa (NR concentration 90 nM, RXRa partner concentration 90 nM)
Procedure, shortened: as §1

[7] = system: THRa homodimer (NR concentration 90 nM)
Procedure, shortened: as §1

[8] = system: VDR homodimer (NR concentration 270 nM)
Procedure, shortened: as §1

Sequence | PBM binding z-score [1] | PBM binding z-score [2] | PBM binding z-score [3] | PBM binding z-score [4] | PBM binding z-score [5] | PBM binding z-score [6] | PBM binding z-score [7] | PBM binding z-score [8]
CCTAGTTGGTCAAGGTCAAACACGCTATAGGTAC | 4.29 | 4.69 | 4.37 | 2.71 | 4.76 | 4.07 | 3.39 | 4.52
TCGAGTAGGTAACCAATGGGGCATTCAGCTTTCT | -0.0946 | -0.146 | -0.427 | 0.00393 | 0.0647 | 0.124 | -0.752 | -0.729
CCTATTACTTGACCATAAGGGCAACCGAAGCTCG | 1.99 | 0.821 | 1.15 | 0.77 | 0.915 | 1.84 | 1.86 | 1.23
CAAACTAGGTCTCCGGAAGGTCAAAGTCCGCATG | 4.17 | 4.36 | 3.46 | 0.358 | 3.68 | 2.88 | 1.4 | 1.84
CGAACTAGGTCATTGACAGGTCAGTGAATAGTAA | 4.18 | 6.77 | 5.57 | 2.35 | 4.6 | 3.32 | 0.924 | 2.04
TCTCGCAGGACACGAAAGGTCAGAGCTCGACATC | 4.29 | 4.42 | 4.47 | 1.05 | 4.07 | 3.42 | 0.878 | 0.759
CCGCCTGGGGCATAAGGTTACCATAAGCCAGCCC | 1.94 | 1.82 | 1.11 | -0.905 | 1.07 | 1.99 | 1.33 | -0.126
ACAGACAGCTGAGTGAAGGTAACTCAGCTGGACG | -0.758 | -0.23 | -0.426 | -0.997 | 0.00757 | -0.178 | -0.586 | -0.66
GCTAGTTGGGCAGTAAAAGGTCACACACCGGTCG | 5.15 | 5.03 | 4.7 | 0.364 | 5.38 | 3.49 | 1.62 | 1.66
TAGCCTAGGTCATGCCGGCCAGTATAGTGTCGGC | 2.79 | 3.6 | 3.93 | 0.522 | 2.62 | 2.72 | 0.854 | 0.14
AGTCAAAGTTCATCTAGGTAACGTCAGATATGCT | 3.92 | 5.76 | 6.22 | 4.83 | 4.45 | 3.18 | 0.387 | 5.66
GCAGACAGGTGAAACGCAGGTAACTCCGGGTGGC | 0.0338 | 0.702 | -0.185 | -0.71 | 0.572 | 1.32 | -0.603 | -0.791
CCTACTGGGCCATGAGGTCATTGATATCAACGTT | 3.32 | 3.54 | 2.78 | 1.42 | 3.58 | 3.97 | 4.36 | 4.75
ATCGAAAGGTCGTGAGGTGAGAATACAGAAAGGC | 3.14 | 4.62 | 3.89 | 1.28 | 5.3 | 3.49 | 1.44 | 0.87
ATCTCTAGGTAAGACTCAGTTCAGTGAAGAACGC | 0.723 | 0.0914 | 0.115 | 0.479 | -0.0944 | 0.922 | 0.796 | 1.42
CCTAGTTGGTCCAGGTCACACACGCTATAGGTAC | 3.15 | 2.68 | 2.73 | 1.35 | 2.64 | 3.72 | 3.98 | 2.54
CGTCCAAGGCCAATGCTAGGTCAGTGAAAGCATT | 2.64 | 2.16 | 1.94 | 0.513 | 0.218 | 2 | 0.569 | 0.135
CCCACTGGGGCAGAAAGGTTACCATACCATCCGG | 2.2 | 1.52 | 1.63 | -1.65 | 1.6 | 1.01 | -0.221 | -0.41
ACTAGCAGGCCATGTTTGGGTCACTCAAACAAAG | 1.98 | 2.04 | 1.42 | -0.345 | 0.614 | 2.24 | 1.21 | -0.169

Sequence | PBM binding z-score [1] | PBM binding z-score [2] | PBM binding z-score [3] | PBM binding z-score [4] | PBM binding z-score [5] | PBM binding z-score [6] | PBM binding z-score [7] | PBM binding z-score [8]
CGAACTAGGTCAAAACAGGACAGTGAAGGATGAT | 2.27 | 3.48 | 3.77 | 1.49 | 2.25 | 4.13 | 0.485 | 0.573
CGAACGAGGGCATGAGTTGATAACAAATGCCGAT | 0.641 | 1.37 | 1.59 | 2.64 | 1.05 | 1.19 | -0.0778 | 1.48
ACTAGTTGGTCAGCTGAGGTCCCACACAATTCGG | 0.808 | 0.425 | 0.578 | 0.281 | 0.206 | 2.75 | 0.564 | -0.00436
CCAGACAGGTGAGAAGGCAACTCAGCCTCGATTA | 0.103 | 0.0395 | 0.271 | 0.0472 | 0.0532 | -0.202 | -0.363 | 0.221
AGAATGAGGTTAGTAAGATCAGGGAATTGCGGTC | 0.918 | 0.607 | 0.689 | 0.175 | 0.741 | 1.33 | 0.245 | 0.435
GGAATGAGGGCAAAGTTGATAGCATCTGTCGACG | 1.42 | 2.19 | 1.83 | 2.73 | 2.31 | 1.89 | 0.391 | 1.75
CAGCCTTGGTCAGGGCCAGTATAGGAGGAACGTT | 0.149 | -0.144 | 0.23 | -1.06 | -0.491 | -0.654 | -0.63 | -0.985
GGAACGACGGCAAAGTTGATAGCATCTGTCGACG | -0.736 | -0.162 | -0.0781 | -0.543 | 0.157 | -0.802 | -1.24 | -0.637
CCTACTGGGCCATCCGGTCATTGATATCAACGTT | 1.9 | 0.787 | 1.34 | -0.598 | 0.106 | 0.75 | 0.677 | 0.0499
CCTATTCGTTGACCATAAGGGCAACCGAAGCTCG | 2.14 | 1.16 | 1.04 | 0.173 | 0.704 | 1.85 | 1.57 | 0.974
TCATATAGGTTAATGCTAGGTGAAAGTCCGATCT | 1.41 | 1.98 | 1.16 | 1.64 | 1.48 | 2.53 | 1.08 | 0.748
CGACCAAGGTCAATGCTAGGTCAGTGAAAGCATT | 4.82 | 7.46 | 6.84 | 3.44 | 5.73 | 4.18 | 2.25 | 2.89
TGTCAAAGTTCAAAGGTAACGCAAGTATCCACAC | 3.97 | 6.5 | 6.22 | 4.42 | 7.38 | 3.23 | 0.0532 | 4.37
CCGCCTGGGGCAGAAAGGTTACCATACCATCCGG | 2.37 | 1.47 | 1.32 | -0.959 | 1.55 | 1.03 | -0.231 | 0.052
GCGACTGGGGCATCAGCAGGTTACAATAACTTAA | 0.719 | 0.817 | 0.522 | -0.00722 | 0.334 | 0.895 | 0.0253 | -0.0954
AGAATGAGGTTATGATCAGGGAAACAGAATACAT | 0.715 | 1.74 | 1.11 | 1.02 | 2.16 | 2.44 | 0.714 | 0.317
TCGAGTAGGTTACCAACGGGGCATTCAGCTTTCT | 0.583 | 1.52 | 0.504 | 0.191 | 0.733 | 0.042 | -0.794 | -0.578
TGAATGAGGTTACAAGATCAGGGAACGTTGCAAA | 0.458 | 1.79 | 1.52 | 0.127 | 2.26 | 2.2 | 0.329 | 0.106
ACCGAAAGGTCGACGAGGTGAGTATACACCGTTT | 3.18 | 4.28 | 4.13 | 1.58 | 4.27 | 3.61 | 0.645 | 1.01

Sequence | PBM binding z-score [1] | PBM binding z-score [2] | PBM binding z-score [3] | PBM binding z-score [4] | PBM binding z-score [5] | PBM binding z-score [6] | PBM binding z-score [7] | PBM binding z-score [8]
CGTCAAACTTCAAGGTAACGTAACAGAAAGCAGC | 0.274 | 0.163 | 0.537 | 0.306 | 0.376 | 1.73 | 1.11 | -0.0172
TCGATTAGGTTAGGGGCATTCAGAATGGCGTCGA | 1.25 | 0.511 | 0.723 | 1.34 | 0.857 | 1.33 | 0.776 | 1.08
CCGAGTAGGTTTTGGGGCATTCAGGCAACGGTGA | 0.615 | -0.245 | -0.424 | 0.218 | -0.246 | 0.595 | 0.467 | 0.218
TCTGCTAGGTCAGATGGTCAGCTAACGAGCTGCC | 2.5 | 3.25 | 4.16 | 0.506 | 1.84 | 1.51 | -0.192 | -0.819
AGAATGAGGCTATACGTAGATCAGGGAAGAAAGT | -0.0625 | 0.222 | 0.232 | -0.0879 | -0.0272 | 0.084 | -0.165 | -0.0917
ATCTCTAGGTAACAAGTTCAGCGAAAGAGAGGAC | 2.17 | 2.04 | 1.72 | 0.87 | 1.27 | 1.74 | 0.96 | 3
ATATGTAGGTTATCGGGTGATTCAGTTTGCGCAT | 1.27 | 0.897 | 0.751 | 0.935 | 1.26 | 1.27 | 1.49 | 0.83
ATATGTAGGGTAAGGGTCATTCAGGTTGGTTCGC | 4.19 | 4.59 | 3.27 | 2.16 | 5.38 | 3.68 | 2.68 | 5.02
CCTAGCAGGCCAGGGACACTCAAGCATTTCGCTT | 0.112 | -0.238 | -0.144 | -0.269 | -0.377 | 0.512 | 0.193 | -0.34
TCTTGTAGATCAATAGAGGTTAGGAAAGTGCGCT | 0.826 | 0.947 | 0.486 | 0.658 | 1.29 | 2 | -0.0407 | 0.48
TTACCAAGATGAAAGGTCGTTGATGCACGCCTTG | 1.55 | 1.58 | 0.973 | 0.753 | 2.49 | 1.27 | -0.262 | 1.53
TTACCAAGGTGAAAGGTCCTTGATGCACGCCTTG | 1.22 | 1.67 | 0.796 | -0.243 | 2.47 | 2.28 | 0.542 | -0.756
GCGACTCGGGCATCAGCAGGTTACCATAACTTAA | 0.226 | 0.257 | 0.0755 | -0.281 | 0.133 | 0.266 | -0.36 | -0.501
CGAACTAGGCCATCCAGGACAGTGAATACATTGA | 0.41 | 0.517 | 0.851 | 0.537 | 0.302 | 1.57 | 0.93 | 0.275
ACTAGTTGGTCAGCTGAGGTCACGCACAATTCGG | 4.79 | 4.85 | 4.8 | 1.32 | 4.79 | 5.26 | 5.78 | 3.51
ACTTACGGGTCAACGAGGATATAGCACGCGTATA | 2.74 | 5.35 | 4.72 | 2.12 | 5.48 | 3.55 | 0.687 | 2.15
CGAACTAGGTCAAGAGGTCAAAGTCCGCTTCCCG | 5.66 | 8.2 | 7.63 | 2.69 | 8.43 | 4.34 | 2.51 | 3.88
GATTGTAGATCAAGGTTAAGAAAGACTAAGCTAA | -0.213 | 0.14 | 0.339 | -0.224 | 0.781 | 0.867 | -0.616 | -0.0253
ACTGTTAGTTGAGACGAGGGCAACCGATAGGTTG | 1.26 | 0.764 | 1.13 | 0.337 | 0.451 | 2.63 | 0.349 | 0.808
